Source: PubChem
Only some compounds are listed: those with a hit (about 2.8% of all), similar ones and a draw of the others.
KDM5B inh – KDM5B demethylase inhibition; Potency, µM (doses to about 57.7 µM), usual class: inhibitors; 2.6% of 220,000 active; Q9UGL1; KDM5B demethylase, FDH-coupled NADH fluorescence (FDH is formaldehyde dehydrogenase); AID 1347165; further: potency means the concentration at half of the fitted maximal effect; 0% is about no effect; nearly all actives have a fitted effect of over 70% in size
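qHTS format, multiple compound concentrations. Buffer 50 mM HEPES pH 7.5/0.01% Tween-20; 200 nM KDM5BΔAP final; 10 min compound preincubation; substrate-mix levels 12.5 µM peptide, 25 µM α-KG, 0.25 mM NAD⁺; 30 min RT; ΔRFU.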
IP6K1 inhibitor – IP6K1 kinase inhibition. 0.81% of 140,000 active. activity change, % (series mostly up to about 58 µM). IP6K1 kinase, ADP-Glo luminescence, 2 h; hits give low values. Q92551; in the data active means activity change below about -25%; further: on the % scale 0 is the no-effect control and ±100 the full control effect
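ADP-Glo luminescence measures ADP made by human IP6K1 during a 2 h RT reaction with ATP/IP6 (mix at 1.3 mM/130 uM); top library doses 57.5 and 19.1 uM final.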
SNCA viab count – counter-screen for SNCA expression inhibitors: cell viability; 0.12% of 150,000 active; Potency, µM (highest dose often 57.1 µM), inactives show at the highest dose activity change, negative = cytotoxicity, usual class: cytotoxic; HEK-293-SNCA-luc viability, GF-AFC fluorescence, 24 h; AID 1671193;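 further: potency means the concentration at half of the fitted maximal effect; 0% = DMSO-treated cells and -100% = medium-only wells without cells; nearly all actives have a fitted effect of over 30% in size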
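HEK-293-SNCA-luc cells (1500/well) plated 24 h, then exposed 24 h to a dilution series; GF-AFC added 30 min at 37C, fluorescence 405/540 nm; normalised to medium-only and DMSO wells, Hill fit.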
SNCA expr inhib – reduces expression of the alpha-synuclein gene. HEK-293 SNCA-luciferase knock-in, luminescence, 24 h. Potency, µM (highest dose often 57.2 µM), without a hit: at the highest dose activity change, negative = inhibition, hits mostly inhibitors. 0.17% of 140,000 active;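 further: potency means the concentration at half of the fitted maximal effect; plate controls were DMSO cells for no effect and cell-free wells for full effect; nearly all actives have a fitted effect of over 45% in size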
An asterisk follows results filed as active; i = inactive; u = inconclusive; x = no result given; [ ] = dose if it differs, or a comment. Unless noted, the call rests on the fitted dose curve; in most records, active means well fitted curve in the direction sought with a large enough effect; inconclusive means small, poorly fitted or top-dose-only effect, or another doubt; inactive means no such curve, though single readings can be large; an effect the other way counts as inactive or inconclusive.

SMILES	KDM5B inh	IP6K1 inhibitor	SNCA viab count	SNCA expr inhib
COCCNC(=S)NNC(=O)c1cc(C)nc2ccccc12	i	x	x	x
CS(=O)(=O)N1CCC(C2CCN(Cc3ccc(Br)o3)C2)CC1 (configuration not stated)	i	24	3%	4%
O=C1[C@H]2CN(Cc3ccc(F)cc3)C[C@H]2C(=O)N1CCN1CCc2ccccc2C1	u	8	-22%	-2%
O=C(O)Cn1ccc2cc(OCC3CCN(C(=O)COc4ccccc4)CC3)cnc21	35µM*	-8	2%[87.6 µM]	-14%[87.6 µM]
Cc1c(Cl)cccc1NC(=O)NCc1c(-n2cccc2)sc2c1CCCC2	i	1	-12%	-1%
O=C(CCC1CCCN(S(=O)(=O)c2ccccc2)C1)N1CCN(c2ccccn2)CC1 (configuration not stated)	22µM*	3	0%	-27%
O=C(/C=C/c1ccccc1Cl)N[C@@H]1C[C@H]2CC[C@@H]1C2	i	x	x	x
CC1(C(=O)NCc2ccco2)CN(Cc2ccccc2)Cc2ccc(N3CCOCC3)nc21 (configuration not stated)	16µM*	26	-30%	u
Cc1ccc(NC(=O)N2CCc3c(c4ccccc4n3C)C2)cc1C	32µM*	-2	4%	-23%
CCCCS(=O)(=O)N1CCc2n[nH]c(=O)n2CC1	20µM*	-13	-1%	-7%
CC(Cn1cncn1)Nc1ccc(-c2nc(Cc3ccc(F)cc3)no2)cn1 (configuration not stated)	25µM*	4	5%	48%
COCCOCC1(CNC(=O)c2nc3ccccc3[nH]2)C[C@@H](O)[C@@H](O)C1 (some centres not stated)	32µM*	2	6%[87.6 µM]	11%[87.6 µM]
O=C(CCNc1c(-c2cccc(F)c2)nc2cnccn12)NCC1CCCO1 (configuration not stated)	28µM*	3	u	0%
COc1ccc(C(=O)N2C[C@@H]3C[C@H](C2)c2ccc(-c4ccc5ccccc5c4)c(=O)n2C3)cc1	28µM*	4	-2%	-23%
O=C(CCn1c2c(c3ccccc31)CCCC2)N1CCc2nc3cc[nH]n3c(=O)c2C1	i	6	-2%	-26%
CCc1noc(-c2ccn3c(CNC(=O)CCCc4ccccc4)nnc3c2)n1	7.1µM*	37	10%	-6%
COc1cc(F)ccc1-c1ccc2ncn(C3CC3)c(=O)c2n1	32µM*	12	-2%[87.6 µM]	66%[87.6 µM]
COc1ccc(OC)c(CN2CCCn3nc(C)c(-c4ccccc4C(C)C)c32)c1	u	19	-29%[87.6 µM]	u
COCc1ccc2c(c1)c(OC(C)(C)C(=O)NC1CCN(C)CC1)nn2CCC(C)C	35µM*	-8	-1%[87.6 µM]	2%[87.6 µM]
Cc1nc2scc(CC(=O)N3CCOCC3)n2c(=O)c1-c1cc(C)n(-c2ccc(C(C)C)cc2)n1	25µM*	5	-3%	-2%
CCc1cnc(N2CCC(Oc3cnc4c(ccn4CCN[S+](C)(=O)[O-])c3)CC2)nc1	28µM*	-13	-10%	-21%
O=C(NC1C[C@H]2CC[C@@H](C1)N2C(=O)CCCc1ccccc1)c1ccc(F)cc1 (some centres not stated)	i	-3	u	u
COCCOC1CN(C2CCN(C(=O)c3cnccn3)CC2)C12CCCCC2 (configuration not stated)	i	-1	3%	-15%
Cc1ccc(CCCN2CCCC(COc3ccccc3C(=O)NC(C)C)C2)o1 (configuration not stated)	i	-17	-16%	-22%
CC1CN(c2ccccc2C#N)C(=O)CN1C(=O)Cc1c[nH]c(=O)[nH]c1=O (configuration not stated)	i	4	0%	-9%
SMILES	KDM5B inh	IP6K1 inhibitor	SNCA viab count	SNCA expr inhib
O=C(Nc1nn(Cc2ccccc2)c2cccc(N3CCOCC3)c12)c1cnccn1	i	8	1%	1%
O=C(NCc1cc2n(n1)CCCNC2)c1ccc(Cn2cnnn2)cc1	i	23	3%	-4%
CNCc1ccc(-c2ccccc2)o1	i	x	x	x
Cc1ccc2c(C(=O)NCc3ccc(Cl)nc3)cnn2c1	40µM*	-4	15%[87.6 µM]	16%[87.6 µM]
COc1ccc(C(C)=O)cc1CSCc1coc(-c2ccccc2)n1	i	x	x	x
O=C(Cc1cccs1)N/N=C/c1c2ccccc2cc2ccccc12	i	x	x	x
O=C(Cn1ccn2nc(-c3ccccc3)c(CO)c2c1=O)Nc1ccc(Br)cc1	u	14	-3%	0%
COc1ccc(C(=O)N2CCCN(c3cc(-c4ccccc4)[nH]n3)CC2)cc1F	i	5	-19%	u
COCc1nnc2n1CCC(NC(=O)Cc1c[nH]c3ccccc13)CC2 (configuration not stated)	i	2	-6%	4%
